Assay outcomes (PubChem BioAssay)
GSH bead fluor: compound fluoresces at 488/530 nm on GSH beads; GSH beads flow cytometry, compound fluorescence 488/530 nm; active compounds read high; fluorescence (KMESF) at 10 µM; 190,000 tested, 0.25% active; in the data active = fluorescence above about 89;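 note: glutathione beads carrying GST-tagged Bcl family fusion proteins plus one bare bead set; values are compound well signal with DMSO vehicle wells as background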
RGS16-Gao HTS: RGS16-Galphao interaction regulator (human). bead-based flow cytometry RGS16-Galphao binding, fluorescence; actives lie on both sides. 220,000 tested, 0.38% active. O15492+P09471. binding response (% of control), % at 10 µM. AID 1441;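 note: Galphao activated by GDP with aluminum fluoride before binding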
RGS7-Gao reg: regulators of human RGS7-Galphao interaction. Multiplexed bead flow cytometry, RGS7-Galphao binding; actives lie on both sides. binding response (% of control), % at 10 µM. 220,000 tested, 0.35% active. AID 1439; in the data active = binding response below about 49% or above about 150%; inconclusive = no clear call, values can overlap the other calls; inactive = in between;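 note: fluorescent Galphao held in activated GDP-AlF4 state binding bead-coupled RGS7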
Target sequence (P09471 whole entry, looked up): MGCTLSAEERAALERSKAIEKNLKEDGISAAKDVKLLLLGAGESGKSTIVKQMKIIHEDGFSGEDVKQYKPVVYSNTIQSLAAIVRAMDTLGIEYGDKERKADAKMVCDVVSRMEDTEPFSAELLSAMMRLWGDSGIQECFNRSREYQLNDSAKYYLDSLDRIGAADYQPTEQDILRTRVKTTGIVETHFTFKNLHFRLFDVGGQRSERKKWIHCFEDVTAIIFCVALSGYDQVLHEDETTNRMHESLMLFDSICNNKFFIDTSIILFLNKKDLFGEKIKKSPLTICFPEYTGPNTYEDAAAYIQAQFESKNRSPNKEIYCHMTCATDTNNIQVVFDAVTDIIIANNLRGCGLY
Avidin bead fluor: compound fluoresces at 488/530 nm on avidin beads. compound fluorescence 488/530 nm, flow cytometry; active compounds read high. AID 1775. 220,000 tested, 0.38% active. fluorescence (KMESF) at 10 µM; in the data active = fluorescence above about 47
RGS4-Gao reg: modulates binding of RGS4 to human Galphao | P09471 | Multiplexed bead flow cytometry; actives lie on both sides | binding response (% of control), % at 10 µM | 220,000 tested, 0.33% active | AID 1415; in the data active = binding response below about 49% or above about 150%; inactive = in between;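 note: fluorescent Galphao activated with aluminum fluoride binding bead-coupled RGS4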
RGS8-Gao: modulates binding of RGS8 to human Galphao | P09471 | multiplexed bead flow cytometry; actives lie on both sides | response (percent of control binding), % at 10 µM | 220,000 tested, 0.34% active; in the data active = response below about 60% or above about 140%; inactive = in between;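 note: Galphao activated as the GDP aluminium fluoride complex binding bead-coupled RGS8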
RGS4-Gao HTS: regulators of human RGS4-Galphao interaction; shares compounds with RGS16-Gao HTS; multiplexed bead flow cytometry, RGS–Galpha-o binding; RGS4–Galpha-o binding response, % at 10 µM; 1,600 tested, 99% active; AID 1504;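 note: fluorescently labeled Galpha-o bound to GDP with aluminium fluoride binding biotinylated RGS beads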
Target sequence (P09471 whole entry, looked up): as above
Target sequence (P49798 whole entry, looked up): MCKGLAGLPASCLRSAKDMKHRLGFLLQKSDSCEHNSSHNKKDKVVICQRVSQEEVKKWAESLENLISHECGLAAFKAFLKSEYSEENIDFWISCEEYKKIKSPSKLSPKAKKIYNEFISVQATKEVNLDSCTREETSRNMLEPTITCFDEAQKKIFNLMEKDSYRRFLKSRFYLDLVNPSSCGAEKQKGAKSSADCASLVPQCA
Biotin-avidin: interferes with biotinylated probe binding to avidin beads. shares compounds with RGS16-Gao HTS. streptavidin beads, fluorescein-biotin binding, flow cytometry. inhibition, % at 10 µM. 1,700 tested, under 10 active;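 active = inhibition above 50%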;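 note: median green fluorescence of gated singlet beads compared with DMSO control wells; 0% = DMSO wells and 100% = complete loss of bead fluorescence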
RGS8-Gao single: confirmation of regulators of human RGS8-Galphao interaction | bead-based flow cytometry RGS8-Galphao binding, fluorescence; actives lie on both sides | shares compounds with RGS16-Gao HTS | 1,700 tested, 3% active | binding response (% of control), % at 10 µM; in the data active = binding response below about 72% or above about 130%; inactive = in between;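 note: Galphao activated as GDP AlF4 complex before binding bead RGS8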
RGS7-Gao confirm: confirmation of regulators of human RGS7-Galphao interaction | bead-based flow cytometry RGS7-Galphao binding; actives lie on both sides | response (percent of control binding), % at 10 µM | shares compounds with RGS16-Gao HTS | 1,700 tested, 7.8% active; in the data active = response below about 75% or above about 130%; inactive = in between;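 note: fluorescent Galphao activated with GDP and aluminum fluoride binding bead-coupled RGS7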
RGS16-Gao conf: RGS16-Galphao interaction regulation, single point confirmation | shares compounds with RGS16-Gao HTS | bead-based flow cytometry, RGS16-Galphao binding; actives lie on both sides | response (% of control binding), % at 10 µM | 1,700 tested, 4% active | AID 1838; in the data active = response below about 74% or above about 130%; inactive = in between;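 note: Galphao activated as the GDP aluminium fluoride complex binding bead-coupled RGS16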
RGS4-Gao confirm: confirmation of regulators of human RGS4-Galphao interaction; shares compounds with RGS16-Gao HTS; binding response (% of control), % at 10 µM; RGS4-Galphao binding, multiplexed bead flow cytometry; actives lie on both sides; AID 1840; 1,700 tested, 4% active; in the data active = binding response below about 74% or above about 130%; inactive = in between
RGS19-Gao single: confirmation of regulators of human RGS19-Galphao interaction. 1,700 tested, 5% active. bead-based flow cytometry RGS19-Galphao binding; actives lie on both sides. response (percent of control binding), % at 10 µM. shares compounds with RGS16-Gao HTS. AID 1841; in the data active = response below about 50% or above about 160%; inactive = in between;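 note: 100% = no compound control and 0% = blank background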
Starred values were filed as active, the others as inactive; u = inconclusive; x = no result shown; [ ] = another dose, or the depositor's remark. Compounds with a hit are over-represented: about 1.2% of the library has one in this group of screens. Unless noted, the rule behind the calls is not given here.

SMILES | GSH bead fluor | RGS16-Gao HTS | RGS7-Gao reg | Avidin bead fluor | RGS4-Gao reg | RGS8-Gao | RGS4-Gao HTS | Biotin-avidin | RGS8-Gao single | RGS7-Gao confirm | RGS16-Gao conf | RGS4-Gao confirm | RGS19-Gao single
CCOC(=O)Nc1ccc(C)cc1NC(=O)OCC | 13 | 102 | 105 | 46 | 99 | 102 | x | x | x | x | x | x | x
COc1ccc2cc(CCNC(=O)C3CCCC3)c(=O)[nH]c2c1 | 25 | 228 | 109 | 4 | 111 | 147*[activator] | 111* | 0 | 105 | 101 | 107 | 104 | 110
c1ccc(Oc2cc(-c3ccccc3)nc(-c3ccccc3)n2)cc1 | 10 | 19* | 18* | 4 | 27* | 39* | x | 0 | 97 | 97 | 95 | 97 | 105
Cn1c(COc2ccccc2)nnc1SCC(=O)Nc1ccc(S(N)(=O)=O)cc1 | 43 | x | x | x | x | x | x | -1 | 103 | 108 | 105 | 105 | 93
O=C(Cn1c2ccccc2c(=O)c2ccccc21)N/N=C/c1cc([N+](=O)[O-])ccc1N1CCCCCC1 | 12 | x | x | x | x | x | x | 2 | 105 | 135*[activator] | 140*[activator] | 129*[activator] | 384*[activator]
CCCN1C(=O)c2cccc3c(N4CCCCC4)ccc(c23)C1=O | 4 | 18* | 90 | 12 | 92 | 75 | 92* | 1 | 100 | 103 | 100 | 103 | 99
O=C(NCc1ccccn1)C1CCN(Cc2cnn(-c3ccccc3)c2-n2cccc2)CC1 | 27 | x | x | x | 136 | x | x | 0 | 96 | 96 | 96 | 96 | 95
CCN(CC)c1ccc2cc(-c3nnc(-c4ccccc4)o3)c(=O)oc2c1 | 34 | 96 | 99 | 8 | 96 | 99 | x | x | x | x | x | x | x
CC(=O)/C(=N/Nc1ccccc1)Sc1nnc(C(O)c2ccccc2)n1-c1ccccc1 (configuration not stated) | 15 | 18* | 96 | 8 | 99 | 85 | 99* | 0 | 95 | 105 | 99 | 101 | 106
CC(=O)Nc1ccc(NC(=S)Nc2ccccc2)cc1 | 17 | x | x | x | x | x | x | 2 | 103 | 109 | 103 | 106 | 104
C=C1c2cccc(O)c2C(O)=C2C(=O)[C@]3(O)C(O)=C(C(N)=O)C(=O)[C@@H](N(C)C)[C@@H]3[C@@H](O)[C@H]12 | 21 | 96 | 105 | 5 | 92 | 101 | x | x | x | x | x | x | x
Cc1cc(NC(=O)C2CCC2)n(-c2ccccn2)n1 | 48 | 3.5* | 6.5* | -3 | 8.2* | 14* | x | 1 | 99 | 106 | 100 | 100 | 99
CCCc1cc(-c2nc(-c3ccc(Br)cc3)cs2)ccn1 | 7 | -6.4* | 76 | 5 | 83 | 68 | 83* | -1 | 101 | 97 | 98 | 99 | 105
CCOc1ncccc1C(=O)OCc1nnc(-c2ccccc2)o1 | 40 | x | x | x | x | x | x | -1 | 100 | 100 | 100 | 99 | 118
COc1cc(NC(=O)c2ccco2)c(C(=O)OCC(=O)c2c[nH]c3ccccc23)cc1OC | 10 | 117 | 115 | 13 | 110 | 110 | x | x | x | x | x | x | x
Clc1cccc(-c2ccc(CNCCCN3CCOCC3)o2)c1 | 9 | 94 | 97 | 2 | 97 | 100 | x | x | x | x | x | x | x
CCOc1ccccc1/C=N/NC(=O)c1cccc(S(=O)(=O)N(CC)CC)c1 | 11 | 94 | 92 | 11 | 93 | 100 | x | x | x | x | x | x | x
COc1ccc(Cn2c(=O)n(Cc3ccco3)c(=N)c3c4c(sc32)COC(C)(C)C4)cc1 | 27 | 117 | 175*[activator] | 125* | 115 | 101 | 115* | 2 | 102 | 100 | 104 | 102 | 97
CCC(=O)Nc1cc(-c2nn(CC(=O)N3CCCCC3)c(=O)c3ccccc23)ccc1N1CCOCC1 | 34 | 108 | 155*[activator] | 143* | 117 | 100 | 117* | -2 | 104 | 100 | 103 | 101 | 112
CC(=O)/C(N=Nc1nc2c([nH]1)c(=O)n(C)c(=O)n2C)=C(\C)O | x | 121 | u | 4 | 123 | 111 | x | x | x | x | x | x | x
Cc1ccc(C)c(NC(=O)c2ccccc2NS(=O)(=O)c2cc([N+](=O)[O-])ccc2C)c1 | 5 | 188*[activator] | 103 | 16 | 104 | 121 | 104* | x | x | x | x | x | x
CC(C)(C)NC(=O)NC(=O)CN1CCN(c2ncc(C(F)(F)F)cc2Cl)CC1 | 41 | x | x | x | x | x | x | 0 | 98 | 89 | 92 | 94 | 94
Cc1ccc(S(=O)(=O)Nc2ccc(N3CCOCC3)cc2)cc1 | 37 | -64* | 93 | 9 | 86 | 88 | 86* | 0 | 101 | 102 | 100 | 105 | 102
COc1ccc(-c2noc(CCC(=O)O)n2)cc1 | 23 | 94 | 95 | 11 | 95 | 96 | x | x | x | x | x | x | x
COc1ccc(Cl)cc1NC(=O)CN(C)CC(=O)Nc1ccc(C)cc1Br | 13 | 103 | 104 | 10 | 104 | 102 | x | x | x | x | x | x | x
O=Cc1ccc(-c2ccc(Cl)cc2Cl)[nH]1 | 16 | 15* | 16* | 2 | 26* | 26* | x | 2 | 109 | 108 | 112 | 106 | 97
O=C(CSc1nnc(CNc2ccccc2)o1)N1CCc2ccccc21 | 15 | 102 | 100 | 6 | 97 | 98 | x | x | x | x | x | x | x
CCc1ccc(OCC(=O)N(CC)CC)cc1 | 17 | 100 | 98 | 9 | 95 | 94 | x | x | x | x | x | x | x
CC(=O)Nc1ccccc1C(F)(F)F | x | 30 | u | 2 | 22* | 48* | x | 1 | 106 | 113 | 105 | 108 | 96
COc1ccc(CCNC(=O)CN(C)S(=O)(=O)c2ccc(Br)s2)cc1OC | 25 | 241*[activator] | 100 | 6 | 103 | 124 | 103* | 0 | 98 | 103 | 103 | 103 | 112
